# Bioassay records as filed in PubChem BioAssay.
# aSyn UTR act: Activators via SNCA 5'UTR binding, MLPCN | activity score, % (tested at 7.5 µM), hits read low | hit rate 7.1% among 300,000 | alpha-synuclein 5'UTR reporter, activators screen; in the data active = activity score below about -60%
# The depositor's hits bear a star. A selection follows.
SMILES,aSyn UTR act
O=C1CCCC/C1=C/Nc1ccc(C(=O)O)cc1,-72*
CCOC(=O)c1cnc(-c2ccccc2)nc1N(C)C,-241*
[O-]/C(=C(\C(=S)Nc1ccc(SC(F)F)cc1)[n+]1cccc(CO)c1)c1ccc(Cl)s1,-71*
CCOc1ccc(-c2nc(CCl)cs2)cc1,-70*
C=C(C)C1CC=C(C)/C(=N/NC(=O)c2ccoc2C)C1 (stereo unspecified),-150*
COc1ccc2c(c1)C(=NN)c1cc(OC)ccc1-2,-65*
Cc1ccc(OCc2cc(C(=O)N3CCC(c4ccccc4Cl)C3)no2)cc1C (stereo unspecified),-165*
COc1ccccc1N1CCN(C(=O)c2ccc(Cl)c(S(=O)(=O)NCc3ccco3)c2)CC1,-124*
CCCC(=O)c1ccc(N2CCOCC2)c(F)c1,-97*
COc1cccc(Nc2nc(CC(C)=O)ns2)c1,-86*
CCCC(=O)Nc1ccc(-c2csc(N/N=C\c3ccncc3)n2)cc1,-116*
COc1ccc(N=Nc2c(N)n[nH]c2N)cc1,-85*
Cc1ccc(S(=O)(=O)CCSc2n[nH]c(=O)n2-c2ccc3c(c2)OCCO3)cc1,-72*
Cc1nn(C)c(C)c1CNC(=O)Nc1ccc(Cl)cc1,-89*
CC(C)n1nnnc1SCC(=O)Nc1ccc2c(c1)OCCO2,-109*
Cc1ccc(C(=O)Nc2ccc3ncccc3c2)cc1,84
Cc1cc(-c2nnc(-c3cccc(Cl)c3)o2)no1,-171*
O=C(c1ccc(COc2ccccc2Br)cc1)N1CCCCC1,-77*
COc1ccc(C(=O)C(OC(=O)c2ccccc2Cl)c2ccccc2)cc1 (stereo unspecified),-104*
COc1cc(/C=N/NC(=O)c2cc(C)oc2C)ccc1OCc1ccccc1,-102*
CCC1CCCCN1S(=O)(=O)c1ccc(C(=O)Nc2nnc(-c3ccccc3Cl)o2)cc1 (stereo unspecified),56
O=C1CCC(=O)N1c1ccc(-c2nc3ccccc3s2)cc1,-120*
Cc1ccc(C2=Nc3ccccc3N=C(C(Cl)Cl)C2)cc1,-76*
O=C(NCCCN1CCCCC1)c1ccc2c(=O)n(CCc3ccccc3)c(=O)[nH]c2c1,-82*
O=C(/C=C/c1ccc(S(=O)(=O)NCc2ccco2)cc1)NCc1ccccc1Cl,-72*
SMILES,aSyn UTR act
O=C(c1cccs1)N1CCC(c2ccccc2)C1 (stereo unspecified),-140*
CCN1CCN(c2ccc(NC(=O)c3ccco3)cc2Cl)CC1,-112*
Cc1ccc(N/C=C2/Sc3ccccc3NC2=O)cc1,-175*
CCCC(=O)Nc1ccc(NC(=O)c2ccccc2F)cn1,-90*
CSc1nc2ccc(NC(=O)c3ccc(F)c(F)c3)cc2s1,-143*
Cc1ccc(Cl)cc1Nc1nc(-c2sc(NC(=O)c3ccccc3)nc2C)cs1,-94*
O=S(=O)(c1ccc(Cl)cc1)N1CCC(c2nc3ccccc3[nH]2)CC1,76
COC(=O)c1nn(-c2ccc3c(c2)CCN3C(C)=O)cc1O,91
COc1cc(C=O)ccc1OCC(=O)Nc1ccc2c(c1)OCO2,-90*
N/C(=N\OC(=O)c1ccco1)c1ccccc1,-275*
Cc1cc(OCC(=O)N2CCOCC2)ccc1[N+](=O)[O-],-76*
S=C(c1ccc(-c2ccc(Br)cc2)o1)N1CCCCC1,-201*
Cc1ccc2[nH]c3ccccc3c(=O)c2c1,-93*
COc1cccc(-c2nc3sc4c(c3c(=O)[nH]2)CCCCC4)c1,-267*
COc1cccc(-c2cc(C(=O)NCC3CCCO3)on2)c1 (stereo unspecified),-64*
Clc1ccc(OCc2noc(-c3ccsc3)n2)c(Cl)c1,-170*
CC(=O)c1c(C)[nH]c(C(=O)N2CCN(c3cc(Cl)ccc3C)CC2)c1C,57
O=C(Nc1ccc2c(c1)OCCO2)c1ccc(Cl)c([N+](=O)[O-])c1,-105*
CC(C)c1ccc(CNc2ccc([N+](=O)[O-])cn2)cc1,-78*
Fc1cccc(F)c1-c1nc(-c2ccncc2)no1,-142*
N/C(=N\OC(=O)c1csnn1)c1ccc(C(F)(F)F)cc1,-67*
CC(=O)C(Sc1nc(N2CCOCC2)nc(N2CCOCC2)n1)C(=O)Nc1ccccc1 (stereo unspecified),-66*
O=C(N/N=C\c1cc(Br)ccc1O)c1ccc(S(=O)(=O)N2CCCCC2)cc1,110
Cc1cc2nc(-c3ccc[nH]c3=O)[nH]c2cc1C,77
CC(C)c1ccc2nc(SCC(=O)NCC3CCCO3)c(C#N)cc2c1 (stereo unspecified),-143*
SMILES,aSyn UTR act
Nc1ccc(-n2cc(-c3ccccc3)[nH]c2=S)cc1,-86*
Cc1cc(N/C=C/C(=O)c2ccc(Br)cc2)no1,-198*
COC(=O)c1ccc(NC(=O)Cc2ccccc2)cc1,-123*
CCn1c(-c2ccc(N(C)C)cc2)nc2ccccc21,-97*
CCC(=O)Nc1ccc(NC(=O)c2ccco2)cc1,-136*
COc1cc(C2Nc3ccccc3C(=O)N2c2ccc(Cl)cc2)c(Cl)cc1OCC(=O)O (stereo unspecified),-137*
O=C(N/N=C/c1ccccc1[N+](=O)[O-])c1ccc(CN2CCOCC2)cc1,-83*
Cn1cc(Cl)c(C(=O)N/N=C/c2ccc3c4c(cccc24)CC3)n1,-126*
CCOC(=O)c1cnc2c(-c3ccccc3)cnn2c1C,-112*
CCOc1cc(C(=O)N/N=C/C(Br)=C/c2ccccc2)cc(OCC)c1OCC,104
COc1cc(C)ccc1OCc1cc(C(=O)NCCN2CCOCC2)no1,-124*
Cc1c(C(=O)NCCc2ccccc2)oc2ccccc12,-69*
O=C(Nc1ccc2c(c1)Cc1ccccc1-2)c1ccco1,-160*
C/C(=N\NC(=O)CN1CCCCC1)c1cccc([N+](=O)[O-])c1,-93*
CCn1cc(Br)c(C(=O)Nc2ccc(OC)cc2)n1,-118*
